From PubChem BioAssay
The source made the active and inactive calls.

Assays:
[1] = system: PRMT1 (protein arginine N-methyltransferase 1); assay: small molecules binding arginine methyltransferase PRMT1 – biochemical, small-molecule microarray, 635 nm fluorescence, primary screen (AID 1088); settings: higher = more signal;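 note: binding of Prmt1 protein to compounds spotted on small-molecule microarray slides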
[2] = growth effects on S. cerevisiae YJM789 – YJM789 clinical isolate, OD600, 24 h, basal, primary screen (AID 1089); settings: higher = more signal, called active from +8 up or from −8 down;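 note: growth of clinical yeast isolate S. cerevisiae YJM 789 seeded 1000 cells per well; test concentration not given here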
[3] = S. pombe growth modifiers, basal conditions – strain 972, OD600, 24 h, no modulator, primary screen (AID 1090);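 note: basal condition with compound alone and no growth modifier present; test concentration not given here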; settings: S. pombe 972 growth, higher = more signal, called active from +8 up or from −8 down
[4] = budding yeast growth modifiers under rapamycin – strain BY4716, OD600, 96 h, primary screen (AID 1091); note: test concentration not given here; settings: S. cerevisiae BY4716 + rapamycin, higher = more signal, called active from +8 up or from −8 down
[5] = target: Torsin-1A-interacting protein 2 (Homo sapiens) (UniProt Q8NFQ8); assay: small molecules binding lysate-expressed LULL1 – cell lysate, human LULL1 lysate, 635/667 nm fluorescence, primary screen (AID 1092); settings: small-molecule microarray, hLULL1 lysate binding, 635 nm fluorescence; higher = more signal;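 note: probe is lysate of COS7 cells overexpressing human LULL1; score merges per-feature 667 nm fluorescence with signal-to-noise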
[6] = optical density change of DRC41 E. coli – strain DRC41, OD650, 24 h, E. coli filamentation project, primary screen (AID 1093);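 note: MC1000 strain lacking acrAB efflux and sulA so SOS filamentation is blocked; test concentration not given here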; settings: E. coli DRC41 growth, higher = more signal, called active from +8 up or from −8 down
[7] = probe aLefty2 binding to arrayed compounds – biochemical, biotinylated probe, 635/667 nm fluorescence, primary screen (AID 1094); settings: small-molecule microarray, higher = more signal;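 note: score merges spot fluorescence near 667 nm with spot signal-to-noise ratio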
[8] = system: Noggin (protein binding on small-molecule microarray); assay: small molecules binding Noggin protein – biochemical, 635/667 nm fluorescence, primary screen (AID 1095); settings: 635 nm fluorescence, higher = more signal;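 note: score merges 667 nm feature fluorescence with signal to noise over triplicate slides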
[9] = target: Neurogenic locus notch homolog protein 3 (Homo sapiens) (UniProt Q9UM47); assay: small molecules binding NOTCH3 protein – biochemical, 635/667 nm fluorescence, primary screen (AID 1096); settings: small-molecule microarray, 635 nm fluorescence, higher = more signal
[10] = probe aEGFR binding to arrayed compounds – biochemical, biotinylated probe, 635/667 nm fluorescence, primary screen (AID 1097); settings: small-molecule microarray, higher = more signal;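 note: probe is a biotinylated anti-EGFR antibody binding compounds printed on slides; score combines fluorescence near 667 nm and signal to noise of each spot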
[11] = system: Plasmodium falciparum Sir2 (PF13_0152, Sir2A); assay: Plasmodium falciparum Sir2A binding compounds – biochemical, small-molecule microarray, 635 nm fluorescence, primary screen (AID 1098); settings: fluorescence 635 nm, higher = more signal;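 note: score merges spot fluorescence intensity with its signal-to-noise ratio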
[12] = probe aDKK1 binding to arrayed compounds – biochemical, biotinylated probe, 635/667 nm fluorescence, primary screen (AID 1099); settings: small-molecule microarray, higher = more signal;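 note: score merges 667nm spot fluorescence with signal to noise across triplicate slides; reference of the scale not given here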
[13] = probe aCHRDL2 binding to arrayed compounds – biochemical, biotinylated probe, 635/667 nm fluorescence, primary screen (AID 1100); settings: small-molecule microarray, higher = more signal
[14] = change in splice reporter luminescence, either direction, cell-based, HEK293, spliceosome inhibition project, primary screen (AID 1101); settings: HEK293 splicing luciferase reporter, 24 h, higher = more signal, called active from +8 up or from −8 down;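 note: HEK293 cells carrying a splicing-competent luciferase reporter gene; test concentration not given here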
[15] = target: Fibroblast growth factor 10 (Homo sapiens) (UniProt O15520); assay: compounds binding fibroblast growth factor 10 – biochemical, small-molecule microarray, 635 nm fluorescence, primary screen (AID 1102); settings: FGF10 binding, fluorescence 635 nm, higher = more signal
[16] = system: glycogen synthase kinase-3 (GSK3A per assay name; protocol says GSK3B); assay: compounds binding glycogen synthase kinase-3 – biochemical, small-molecule microarray, 635 nm fluorescence, GSK3A, primary screen (AID 1103); settings: fluorescence 635 nm, higher = more signal; note: the record names both GSK3A and GSK3B
[17] = target: Epidermal growth factor receptor (Homo sapiens) (UniProt P00533); assay: compounds binding epidermal growth factor receptor – biochemical, small-molecule microarray, 635 nm fluorescence, primary screen (AID 1104); settings: EGFR binding, higher = more signal;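 note: score merges 667 nm emission intensity with spot signal to noise over triplicate slides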
[18] = target: Follistatin-related protein 3 (Homo sapiens) (UniProt O95633); assay: compounds binding follistatin-related protein 3 – biochemical, small-molecule microarray, 635 nm fluorescence, primary screen (AID 1105); settings: FSTL3 binding, higher = more signal;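 note: score merges emission near 667 nm and signal to noise per printed spot across three slides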
[19] = target: Dickkopf-related protein 1 (Homo sapiens) (UniProt O94907); assay: small molecules binding DKK1 protein – biochemical, small-molecule microarray, 635 nm fluorescence scan, primary screen (AID 1106); settings: higher = more signal;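 note: score merges emission near 667 nm with signal to noise over three replicate slides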
[20] = system: Inhibin beta A chain (activin A); assay: small molecules binding activin A – biochemical, small-molecule microarray, 635 nm fluorescence scan, primary screen (AID 1107); settings: INHBA, higher = more signal;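 note: mouse activin A protein probed at 4.33 µg/mL on printed slides; score merges bound-protein fluorescence near 667 nm with spot signal-to-noise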

Sequence of Fibroblast growth factor 10 (Homo sapiens) (O15520 whole entry, looked up): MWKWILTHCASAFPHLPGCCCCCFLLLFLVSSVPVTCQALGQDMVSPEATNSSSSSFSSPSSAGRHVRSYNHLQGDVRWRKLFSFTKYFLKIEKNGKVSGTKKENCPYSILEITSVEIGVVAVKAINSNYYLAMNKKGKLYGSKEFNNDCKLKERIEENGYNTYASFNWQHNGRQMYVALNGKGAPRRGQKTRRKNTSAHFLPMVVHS
Sequence of Torsin-1A-interacting protein 2 (Homo sapiens) (Q8NFQ8 whole entry, looked up): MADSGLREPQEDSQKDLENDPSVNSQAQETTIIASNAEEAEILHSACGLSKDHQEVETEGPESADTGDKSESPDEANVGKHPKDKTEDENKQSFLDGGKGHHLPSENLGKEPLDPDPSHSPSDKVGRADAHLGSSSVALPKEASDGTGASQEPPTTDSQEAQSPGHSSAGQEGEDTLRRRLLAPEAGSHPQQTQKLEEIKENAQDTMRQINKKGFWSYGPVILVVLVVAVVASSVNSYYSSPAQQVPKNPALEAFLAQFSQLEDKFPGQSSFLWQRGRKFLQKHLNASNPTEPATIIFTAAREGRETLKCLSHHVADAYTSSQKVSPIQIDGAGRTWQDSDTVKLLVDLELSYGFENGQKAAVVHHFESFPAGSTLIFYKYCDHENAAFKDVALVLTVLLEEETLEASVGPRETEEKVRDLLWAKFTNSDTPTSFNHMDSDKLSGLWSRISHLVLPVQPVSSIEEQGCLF
Sequence of Neurogenic locus notch homolog protein 3 (Homo sapiens) (Q9UM47 whole entry, looked up): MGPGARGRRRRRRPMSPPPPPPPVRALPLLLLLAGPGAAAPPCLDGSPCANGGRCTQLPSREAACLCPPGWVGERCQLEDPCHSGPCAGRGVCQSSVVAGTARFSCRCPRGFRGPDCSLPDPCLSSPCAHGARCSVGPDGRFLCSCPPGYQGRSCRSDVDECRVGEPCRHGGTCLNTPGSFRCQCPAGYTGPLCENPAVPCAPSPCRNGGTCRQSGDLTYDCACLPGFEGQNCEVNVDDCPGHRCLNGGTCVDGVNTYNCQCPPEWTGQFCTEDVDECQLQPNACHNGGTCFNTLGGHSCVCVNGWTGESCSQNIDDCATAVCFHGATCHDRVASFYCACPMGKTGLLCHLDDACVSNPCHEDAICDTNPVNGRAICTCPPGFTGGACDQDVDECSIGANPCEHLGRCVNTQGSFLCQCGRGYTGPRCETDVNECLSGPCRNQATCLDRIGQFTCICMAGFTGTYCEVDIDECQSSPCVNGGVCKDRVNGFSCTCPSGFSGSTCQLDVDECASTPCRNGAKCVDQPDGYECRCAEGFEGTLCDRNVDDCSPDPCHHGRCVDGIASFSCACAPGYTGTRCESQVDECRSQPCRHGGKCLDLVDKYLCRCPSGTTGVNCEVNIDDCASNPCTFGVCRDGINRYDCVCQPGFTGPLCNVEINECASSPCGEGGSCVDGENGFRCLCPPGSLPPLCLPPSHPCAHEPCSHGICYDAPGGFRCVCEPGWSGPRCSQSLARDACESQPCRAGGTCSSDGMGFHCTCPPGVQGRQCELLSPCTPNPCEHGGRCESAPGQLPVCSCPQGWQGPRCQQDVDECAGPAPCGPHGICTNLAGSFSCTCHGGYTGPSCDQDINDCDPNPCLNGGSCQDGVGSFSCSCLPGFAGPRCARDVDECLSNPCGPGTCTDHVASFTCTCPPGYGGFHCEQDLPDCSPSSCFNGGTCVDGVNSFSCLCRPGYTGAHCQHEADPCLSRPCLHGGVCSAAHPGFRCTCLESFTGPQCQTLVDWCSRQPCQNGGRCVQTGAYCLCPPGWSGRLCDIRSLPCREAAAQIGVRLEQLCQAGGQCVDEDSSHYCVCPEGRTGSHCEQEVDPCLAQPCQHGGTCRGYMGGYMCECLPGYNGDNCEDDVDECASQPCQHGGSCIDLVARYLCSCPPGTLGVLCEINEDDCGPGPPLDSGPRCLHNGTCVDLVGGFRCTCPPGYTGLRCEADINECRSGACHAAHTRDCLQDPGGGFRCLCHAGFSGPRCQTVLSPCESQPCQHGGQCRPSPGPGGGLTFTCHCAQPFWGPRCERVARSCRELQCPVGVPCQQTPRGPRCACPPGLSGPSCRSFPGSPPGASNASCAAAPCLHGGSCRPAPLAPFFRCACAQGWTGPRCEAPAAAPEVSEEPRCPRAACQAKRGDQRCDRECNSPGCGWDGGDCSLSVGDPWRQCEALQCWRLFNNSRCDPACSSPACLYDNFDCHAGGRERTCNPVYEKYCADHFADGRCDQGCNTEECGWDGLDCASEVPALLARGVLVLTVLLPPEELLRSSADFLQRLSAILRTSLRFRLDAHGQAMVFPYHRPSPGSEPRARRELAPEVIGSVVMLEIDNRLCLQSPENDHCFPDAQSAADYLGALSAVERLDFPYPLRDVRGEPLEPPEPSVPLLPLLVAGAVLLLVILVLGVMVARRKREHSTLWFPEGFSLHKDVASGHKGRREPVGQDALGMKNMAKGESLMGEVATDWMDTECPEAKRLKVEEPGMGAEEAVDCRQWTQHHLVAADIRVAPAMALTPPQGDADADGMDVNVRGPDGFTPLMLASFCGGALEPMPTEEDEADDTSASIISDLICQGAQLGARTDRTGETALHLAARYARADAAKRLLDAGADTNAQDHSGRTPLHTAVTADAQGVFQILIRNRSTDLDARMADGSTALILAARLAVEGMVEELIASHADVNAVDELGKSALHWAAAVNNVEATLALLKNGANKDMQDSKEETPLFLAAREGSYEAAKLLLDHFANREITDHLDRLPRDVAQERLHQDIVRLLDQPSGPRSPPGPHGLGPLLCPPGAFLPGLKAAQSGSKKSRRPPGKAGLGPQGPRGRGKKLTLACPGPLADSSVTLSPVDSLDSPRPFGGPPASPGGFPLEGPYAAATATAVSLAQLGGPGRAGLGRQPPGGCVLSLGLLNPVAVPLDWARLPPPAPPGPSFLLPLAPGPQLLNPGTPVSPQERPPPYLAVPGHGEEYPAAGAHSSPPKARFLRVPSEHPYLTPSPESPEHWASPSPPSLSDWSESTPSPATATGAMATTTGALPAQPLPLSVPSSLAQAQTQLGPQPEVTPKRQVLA
Sequence of Dickkopf-related protein 1 (Homo sapiens) (O94907 whole entry, looked up): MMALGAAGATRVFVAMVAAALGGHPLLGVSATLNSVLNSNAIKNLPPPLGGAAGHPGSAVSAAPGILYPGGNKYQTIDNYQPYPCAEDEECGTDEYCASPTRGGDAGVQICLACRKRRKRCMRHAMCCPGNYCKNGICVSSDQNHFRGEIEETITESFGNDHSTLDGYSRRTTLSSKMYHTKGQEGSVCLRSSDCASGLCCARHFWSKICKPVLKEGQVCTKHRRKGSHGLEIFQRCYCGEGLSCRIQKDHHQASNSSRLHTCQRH
Sequence of Follistatin-related protein 3 (Homo sapiens) (O95633 whole entry, looked up): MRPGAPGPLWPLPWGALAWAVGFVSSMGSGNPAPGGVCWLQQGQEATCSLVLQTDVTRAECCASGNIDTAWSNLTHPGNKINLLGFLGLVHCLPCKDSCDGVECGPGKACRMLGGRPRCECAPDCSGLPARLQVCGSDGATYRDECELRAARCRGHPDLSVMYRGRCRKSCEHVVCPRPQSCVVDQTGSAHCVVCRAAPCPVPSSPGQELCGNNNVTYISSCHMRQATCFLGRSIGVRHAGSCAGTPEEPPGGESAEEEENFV
Sequence of Epidermal growth factor receptor (Homo sapiens) (P00533 whole entry, looked up): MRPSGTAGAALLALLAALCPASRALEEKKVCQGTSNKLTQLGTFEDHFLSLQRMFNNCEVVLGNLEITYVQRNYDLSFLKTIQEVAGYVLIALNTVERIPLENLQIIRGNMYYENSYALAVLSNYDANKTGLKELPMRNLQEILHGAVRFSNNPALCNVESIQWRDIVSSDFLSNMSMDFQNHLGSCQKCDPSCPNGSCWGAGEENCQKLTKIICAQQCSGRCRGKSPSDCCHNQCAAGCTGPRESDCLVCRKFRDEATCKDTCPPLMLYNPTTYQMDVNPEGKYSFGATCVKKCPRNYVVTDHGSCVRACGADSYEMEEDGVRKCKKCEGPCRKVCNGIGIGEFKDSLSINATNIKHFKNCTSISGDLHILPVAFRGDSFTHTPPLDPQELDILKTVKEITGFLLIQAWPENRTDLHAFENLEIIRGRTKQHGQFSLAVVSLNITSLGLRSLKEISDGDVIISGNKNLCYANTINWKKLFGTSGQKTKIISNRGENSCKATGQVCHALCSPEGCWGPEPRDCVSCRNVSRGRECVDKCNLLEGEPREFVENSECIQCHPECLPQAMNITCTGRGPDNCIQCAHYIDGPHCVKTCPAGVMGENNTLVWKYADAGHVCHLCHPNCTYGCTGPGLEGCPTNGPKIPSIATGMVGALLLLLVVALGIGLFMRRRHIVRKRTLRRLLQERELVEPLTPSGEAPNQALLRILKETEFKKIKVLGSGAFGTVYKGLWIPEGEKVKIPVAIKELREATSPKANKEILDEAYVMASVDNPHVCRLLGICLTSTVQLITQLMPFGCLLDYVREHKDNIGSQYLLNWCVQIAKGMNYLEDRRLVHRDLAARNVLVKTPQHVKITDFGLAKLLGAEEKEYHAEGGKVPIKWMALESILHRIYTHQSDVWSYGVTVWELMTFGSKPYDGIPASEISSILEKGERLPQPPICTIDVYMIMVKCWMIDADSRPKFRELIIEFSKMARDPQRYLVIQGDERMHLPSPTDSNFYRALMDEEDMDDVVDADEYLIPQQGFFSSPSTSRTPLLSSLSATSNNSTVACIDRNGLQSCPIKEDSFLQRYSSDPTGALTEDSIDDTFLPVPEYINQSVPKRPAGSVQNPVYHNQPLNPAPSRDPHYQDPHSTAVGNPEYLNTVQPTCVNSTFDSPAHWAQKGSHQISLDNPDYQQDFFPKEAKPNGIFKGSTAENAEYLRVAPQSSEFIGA

O=C1C[C@@H](O)[C@@H](O)[C@@H]2[C@@H]3C(=O)N(c4ccc(F)cc4F)C(=O)[C@@H]3CC[C@H]12
composite z-score [1]: 0.599 | z-score [2]: -0.175 (inactive) | z-score [3]: -0.177 (inactive) | z-score [4]: -0.147 (inactive) | composite z-score [5]: 0.734 | z-score [6]: 0.124 (inactive) | composite z-score [7]: -0.0782 | composite z-score [8]: 0.43 | composite z-score [9]: 0.6 | composite z-score [10]: -0.0695 | composite z-score [11]: 0.88 | composite z-score [12]: -0.0704 | composite z-score [13]: -0.511 | z-score [14]: 0.759 (inactive) | composite z-score [15]: 0.514 | composite z-score [16]: 0.662 | composite z-score [17]: 0.394 | composite z-score [18]: 0.638 | composite z-score [19]: 0.597 | composite z-score [20]: 0.148

COC(=O)[C@H](C)NC(=O)CCC1CC(OC(=O)NCc2cccc3ccccc23)CC2(CCCC(COC(=O)NCCOc3ccccc3)O2)O1 (stereo not given in full)
composite z-score [1]: 1.53 | z-score [2]: -0.534 (inactive) | z-score [3]: -0.231 (inactive) | z-score [4]: -0.576 (inactive) | composite z-score [5]: 2.21 | z-score [6]: 0.544 (inactive) | composite z-score [7]: -0.208 | composite z-score [8]: 0.11 | composite z-score [9]: 0.377 | composite z-score [10]: -0.145 | composite z-score [11]: 1.1 | composite z-score [12]: -0.357 | composite z-score [13]: -0.413 | z-score [14]: -0.834 (inactive) | composite z-score [15]: 0.411 | composite z-score [16]: 0.526 | composite z-score [17]: 0.148 | composite z-score [18]: 0.319 | composite z-score [19]: -0.303 | composite z-score [20]: -0.143

O=C1C=C[C@@H](O)[C@@H]2[C@@H]3C(=O)N(c4cccc(Oc5ccccc5)c4)C(=O)[C@@H]3CC[C@@H]12
composite z-score [1]: 0.491 | z-score [2]: 0.162 (inactive) | z-score [3]: -0.753 (inactive) | z-score [4]: -0.0875 (inactive) | composite z-score [5]: 0.36 | z-score [6]: 0.533 (inactive) | composite z-score [7]: -0.204 | composite z-score [8]: 0.403 | composite z-score [9]: 0.477 | composite z-score [10]: 0.0443 | composite z-score [11]: 0.378 | composite z-score [12]: -0.147 | composite z-score [13]: -0.597 | z-score [14]: -0.856 (inactive) | composite z-score [15]: 0.322 | composite z-score [16]: 0.499 | composite z-score [17]: 0.386 | composite z-score [18]: 0.438 | composite z-score [19]: 0.503 | composite z-score [20]: -0.0914

CO[C@@H]1COC(=O)[C@@H]2CCCN2C(=O)[C@@H](C)COC(=O)CCC[C@H]1C
composite z-score [1]: 1.55 | z-score [2]: -1.86 (inactive) | z-score [3]: -0.875 (inactive) | z-score [4]: -0.815 (inactive) | composite z-score [5]: 0.871 | z-score [6]: -0.76 (inactive) | composite z-score [7]: -0.176 | composite z-score [8]: 0.456 | composite z-score [9]: 0.525 | composite z-score [10]: 0.158 | composite z-score [11]: 0.877 | composite z-score [12]: -0.331 | composite z-score [13]: -0.624 | z-score [14]: -1.27 (inactive) | composite z-score [15]: 0.981 | composite z-score [16]: 0.561 | composite z-score [17]: 0.38 | composite z-score [18]: 0.621 | composite z-score [19]: 0.661 | composite z-score [20]: -0.751

COC(=O)CC=C[C@@H](C)[C@@H](C=NOC[C@@H](O)COCc1ccco1)OC
composite z-score [1]: 0.302 | z-score [2]: -0.0605 (inactive) | z-score [3]: -0.543 (inactive) | z-score [4]: 0.225 (inactive) | composite z-score [5]: 0.378 | z-score [6]: -0.255 (inactive) | composite z-score [7]: -0.336 | composite z-score [8]: 1.49 | composite z-score [9]: -0.456 | composite z-score [10]: -0.132 | composite z-score [11]: 1.05 | composite z-score [12]: -0.589 | composite z-score [13]: -1.34 | z-score [14]: -0.485 (inactive) | composite z-score [15]: -0.469 | composite z-score [16]: 0.149 | composite z-score [17]: -0.446 | composite z-score [18]: -0.0313 | composite z-score [19]: 1.15 | composite z-score [20]: 0.533

COC(=O)CC=C[C@@H](C)[C@@H](C=NOC(C)CN1CCCc2nc(C)c(C)cc21)NS(=O)(=O)c1ccc(C)cc1 (stereo not given in full)
composite z-score [1]: 1.3 | z-score [2]: 0.207 (inactive) | z-score [3]: 0.12 (inactive) | z-score [4]: -0.0152 (inactive) | composite z-score [5]: 1.05 | z-score [6]: 0.644 (inactive) | composite z-score [7]: 0.156 | composite z-score [8]: 0.629 | composite z-score [9]: 0.812 | composite z-score [10]: -0.0158 | composite z-score [11]: 0.268 | composite z-score [12]: 0.219 | composite z-score [13]: -0.296 | z-score [14]: 0.218 (inactive) | composite z-score [15]: 0.65 | composite z-score [16]: 0.793 | composite z-score [17]: 0.568 | composite z-score [18]: 1.01 | composite z-score [19]: 0.829 | composite z-score [20]: 0.932

COC(=O)CC=C[C@@H](C)[C@@H](C=NOC(C)CN1CCCCc2nc(C)c(C)cc21)OC (stereo not given in full)
composite z-score [1]: 1.24 | z-score [2]: -0.793 (inactive) | z-score [3]: -0.472 (inactive) | z-score [4]: -0.906 (inactive) | composite z-score [5]: 1.24 | z-score [6]: -0.123 (inactive) | composite z-score [7]: -0.0063 | composite z-score [8]: 0.946 | composite z-score [9]: 0.234 | composite z-score [10]: 0.0282 | composite z-score [11]: 0.519 | composite z-score [12]: -0.343 | composite z-score [13]: -0.613 | z-score [14]: 0.854 (inactive) | composite z-score [15]: -0.285 | composite z-score [16]: 0.959 | composite z-score [17]: 0.686 | composite z-score [18]: 0.975 | composite z-score [19]: 1.33 | composite z-score [20]: 1.19

O=C1C2=CC[C@H]3C(=O)N(C4CCCCC4)C(=O)[C@H]3[C@H]2[C@H](O)[C@@H]2O[C@H]12
composite z-score [1]: -0.642 | z-score [2]: -0.163 (inactive) | z-score [3]: -6.78 (inactive) | z-score [4]: -1.25 (inactive) | composite z-score [5]: 0.821 | z-score [6]: -0.391 (inactive) | composite z-score [7]: -0.196 | composite z-score [8]: -0.725 | composite z-score [9]: -1.63 | composite z-score [10]: -0.0389 | composite z-score [11]: -0.541 | composite z-score [12]: -0.121 | composite z-score [13]: -0.588 | z-score [14]: 15.3 (active) | composite z-score [15]: -0.246 | composite z-score [16]: -1.31 | composite z-score [17]: 0.0862 | composite z-score [18]: -1.22 | composite z-score [19]: 0.271 | composite z-score [20]: -0.185

CCOC(=O)[C@H](CC(C)C)NC(=O)CCC1CC(OC(=O)NCCc2ccc(F)cc2)CC2(CCCC(COC(=O)NCCOC)O2)O1 (stereo not given in full)
composite z-score [1]: 1.41 | z-score [2]: 0.513 (inactive) | z-score [3]: 1.13 (inactive) | z-score [4]: 1.5 (inactive) | composite z-score [5]: 1.7 | z-score [6]: -1.02 (inactive) | composite z-score [7]: -0.025 | composite z-score [8]: 0.382 | composite z-score [9]: 0.998 | composite z-score [10]: -0.0975 | composite z-score [11]: 0.745 | composite z-score [12]: 0.0045 | composite z-score [13]: -0.411 | z-score [14]: -0.0891 (inactive) | composite z-score [15]: 1.15 | composite z-score [16]: 0.953 | composite z-score [17]: 0.633 | composite z-score [18]: 1.36 | composite z-score [19]: 0.96 | composite z-score [20]: -0.0586

O=C1C=C[C@@H](O)[C@@H]2[C@@H]3C(=O)N(C4CCCCC4)C(=O)[C@@H]3CC[C@@H]12
composite z-score [1]: 0.299 | z-score [2]: 0.126 (inactive) | z-score [3]: -1.32 (inactive) | z-score [4]: -1.27 (inactive) | composite z-score [5]: 0.548 | z-score [6]: -0.115 (inactive) | composite z-score [7]: -0.0678 | composite z-score [8]: 0.277 | composite z-score [9]: 0.818 | composite z-score [10]: 0.0587 | composite z-score [11]: 0.252 | composite z-score [12]: -0.0259 | composite z-score [13]: -0.369 | z-score [14]: 2.14 (inactive) | composite z-score [15]: 1.07 | composite z-score [16]: 0.708 | composite z-score [17]: 0.378 | composite z-score [18]: 0.797 | composite z-score [19]: 0.844 | composite z-score [20]: 0.234
